Test results taken from the supplement of paper PMC13380429.

Assays:
[1] = system: Vero E6 infected with SARS-CoV-2; experiment: morphology score (similarity to uninfected cells); higher = more like uninfected cells; conditions: 24 h
[2] = system: Vero E6 infected with SARS-CoV-2; experiment: SARS-CoV-2 infection rate relative to infected DMSO; higher = more infection, active = 60 or less; conditions: 24 h

Row | SMILES | morphology score [1] | SARS-CoV-2 infection rate [2]
1 | COC(=O)/C=C/c1cccc(N(Cc2ccc(-c3ccc(N(C)C)cc3)cc2)C(=O)C2CCCCC2)c1 [fexaramine] (10 µM) | 0.272 | 86% (inactive)
2 | O=[N+]([O-])c1ncc[nH]1 [azomycin-(2-nitroimidazole)] (10 µM) | -0.138 | 105% (inactive)
3 | C[N+]1(C)[C@@H]2CC[C@H]1C[C@@H](OC(=O)C(CO)c1ccccc1)C2 (stereo partly specified) [methylatropine-nitrate] (10 µM) | 0.131 | 104% (inactive)
4 | CCCc1nc(C(C)(C)O)c(C(=O)OCc2oc(=O)oc2C)n1Cc1ccc(-c2ccccc2-c2nnn[nH]2)cc1 [olmesartan-medoxomil] (10 µM) | -0.0296 | 116% (inactive)
5 | FC(F)c1nc2ccccc2n1-c1nc(N2CCOCC2)nc(N2CCOCC2)n1 (10 µM) | -0.0463 | 108% (inactive)
6 | CCCNCC(O)COc1ccccc1C(=O)CCc1ccccc1 (stereo unspecified) [propafenone] (0.833333 µM) | -0.109 | 110% (inactive)
7 | Cc1c(C(=O)Nc2ccc(N3C[C@@H](C)O[C@@H](C)C3)nc2)cccc1-c1ccc(OC(F)(F)F)cc1 [sonidegib] (10 µM) | -0.0039 | 108% (inactive)
8 | Clc1ccc(COC(Cn2ccnc2)c2ccc(Cl)cc2Cl)cc1 (stereo unspecified) [econazole] (10 µM) | -0.225 | 101% (inactive)
9 | CC(=O)Oc1cc(C(F)(F)F)ccc1C(=O)O [triflusal] (10 µM) | 0.126 | 102% (inactive)
10 | CC1=C(/C=C/C(C)=C/C=C/C(C)=C/C=O)C(C)(C)CCC1 [retinaldehyde] (10 µM) | -0.111 | 114% (inactive)
11 | CC(C)(O)[C@@H]1[C@H]2OC(=O)[C@@H]1[C@]1(O)C[C@H]3O[C@]34C(=O)O[C@H]2[C@]14C [picrotin] (10 µM) | 0.0343 | 111% (inactive)
12 | CN1CCN(c2ccc3ccccc3n2)CC1 [N-methylquipazine] (10 µM) | 0.139 | 100% (inactive)
13 | O=C(Nc1ccccc1C(=O)Nc1ccc(CCO)cc1)c1ccc([N+](=O)[O-])cc1 (10 µM) | -0.0336 | 112% (inactive)
14 | CCN(CCO)CCCOc1ccc2c(Nc3cc(CC(=O)Nc4cccc(F)c4)[nH]n3)ncnc2c1 [barasertib-HQPA] (10 µM) | 0.0875 | 112% (inactive)
15 | NS(=O)(=O)c1cc2c(cc1Cl)NC(C1CC3C=CC1C3)NS2(=O)=O (stereo unspecified) [cyclothiazide] (10 µM) | 0.0121 | 106% (inactive)
16 | CN1CCC(Nc2ncc3ncnc(Nc4ccc(F)c(Cl)c4)c3n2)CC1 (10 µM) | 0.0447 | 114% (inactive)
17 | O=C(O)C1CSCN1 (stereo unspecified) [timonacic] (10 µM) | -0.0905 | 110% (inactive)
18 | C[N+]1(C)CCC(=C(c2ccccc2)c2ccccc2)CC1 [diphemanil] (10 µM) | -0.00596 | 95.5% (inactive)
19 | CN1CCN(Cc2ccc(Nc3ncc(Cl)c(Nc4ccccc4S(=O)(=O)N(C)C)n3)cc2)CC1 (10 µM) | -0.145 | 120% (inactive)
20 | Cn1nc(-c2ccc(C(F)(F)F)cc2)nc2c(=O)n(C)c(=O)nc1-2 [walrycin-B] (0.833333 µM) | 0.4 | 86.5% (inactive)
21 | O=C(O)CCc1nc(-c2ccccc2)c(-c2ccccc2)o1 [oxaprozin] (10 µM) | -0.00592 | 116% (inactive)
22 | CCOC(=O)[C@@H](C)Oc1cccc2c(=O)n(CC(=O)Nc3ccc4c(c3)OCCO4)ccc12 (10 µM) | -0.204 | 108% (inactive)
23 | COc1ccc(C(=O)NCc2cccnc2)cc1C(=O)NCc1cccnc1 [picotamide] (10 µM) | -0.08 | 115% (inactive)
24 | CCC1(CC)C(=O)C=CNC1=O [pyrithyldione] (10 µM) | -0.0471 | 107% (inactive)
25 | CCN1CCCC(OC(=O)C(c2ccccc2)c2ccccc2)C1 (stereo unspecified) [piperidolate] (10 µM) | 0.17 | 106% (inactive)
26 | Cc1nc2ccccc2c(-c2ccc3c4c(ccnc24)CCO3)c1[C@H](OC(C)(C)C)C(=O)O (10 µM) | 0.0152 | 104% (inactive)
27 | O=C1C2CC=CCC2C(=O)N1SC(Cl)(Cl)Cl (stereo unspecified) [captan] (10 µM) | 0.232 | 93% (inactive)
28 | Oc1ccc2c3c1O[C@H]1c4oc5ccccc5c4C[C@@]4(O)[C@@H](C2)N(CC2CC2)CC[C@]314 [naltriben] (10 µM) | -0.128 | 106% (inactive)
